Assay [1] deals with Cytochrome P450 1A2 (Homo sapiens) (UniProt P05177). As to the kind of experiment: p450-cyp1a2 (AID 410; calls by dose curve; further: potency means the concentration at half of the fitted maximal effect;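 on activity change, negative = inhibition: -100% = full effect of reference inhibitor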). The essentials: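 O-Demethylation of luciferin 6' methyl ether by human CYP1A2 is monitored as luciferase luminescence. Substrate sits at Km (100uM); enzyme is 20nM. Values are scaled to 57 uM furafylline as maximal inhibition.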
A short description of assay [2]: NFAT Signaling Pathway (AID 444).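 Further: carbachol stimulus at about its EC50 of 1 µM final; on the % scale 0 is the no-effect control and ±100 the full control effect.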 As to conditions: Jurkat NFAT-bla M1, carbachol, beta-lactamase ratio, 5 h. The method in brief:
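Read-out: CCF4 FRET ratio (460 nm/530 nm) after 1 h RT dye loading, used for %activity and AC50 from titration series. Cells: Jurkat NFAT-β-lactamase/M1 line, treated with compound plus 1 uM carbachol for 5 h, 37 °C.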

The target in assay [3] is Lysosomal acid glucosylceramidase (Homo sapiens) (UniProt P04062). As to the kind of experiment: Glucocerebrosidase-p2 (AID 348; in the data active means potency below about 10 µM; further: potency means the concentration at half of the fitted maximal effect). The following applies: purified GBA, blue fluorogenic substrate, 40 min. The source says:
Beta-glucocerebrosidase catalyzes the hydrolysis of beta-glucocerebroside to glucose and ceramide. The inherited deficiency of beta-glucocerebrosidase results in Gaucher disease, which is characterized by a wide variety of symptoms including hepatosplenomegaly, anemia, thrombocytopenia, bony lesions and bone marrow infiltration with characteristic storage cells, known as Gaucher cells. There are also forms of the disorder affecting the central nervous system. Patients with the same genotypes can manifest with diverse clinical presentations and it is believed that improper folding and trafficking of beta-glucocerbrosidase may contribute to the phenotypes observed.
Low molecular weight molecules, acting as chaperones, may potentially restore trafficking of misfolded beta-glucocerebrosidase from the endoplasmic reticulum to the lysosomes, thereby enhancing functional lysosomal beta-glucocerebrosidase activity.
Using normal beta-glucocerebrosidase, an assay was developed to screen for small molecule inhibitors that could potentially act as molecular chaperones on the mutant forms [developed with NIH investigator Dr. Ellen Sidransky#s laboratory]. Two pro-fluorescent substrates were chosen for two screens against a small molecule library. One beta-glucocerebrosidase assay used Resorufin beta-D-Glucopyranoside (Marker Gene Technology Inc.), generating a red fluorescent product. The second assay used […] fluorescent product. The Km for the Resorufin beta-D-Glucopyranoside and Fluorescein di-beta-D-Glucopyranoside were determined to be 71.2 uM and 855 uM, respectively. The IC50 values of Conduritol B Epoxide, a known glucocerebrosidase inhibitor, were determined to be 87.5 uM and 117 uM, respectively. The use of two difference pro-fluorescent substrates in the screens helped to eliminate false positives. All compounds were screened in a titration series resulting in AC50s (e.g., IC50s or EC50s). Data normalization and AC50 calculations were accomplished using GeneData software.
NCGC Assay Protocol Summary
Both enzyme and substrate were diluted in buffer composed of 50mM citric acid/KH2PO4, 10mM sodium taurocholate and 0.01% tween-20 at pH 5.9. The final concentration of the enzyme was 0.2 nM in both assays. The compound library was titrated in 7 to 15 concentrations for the primary screens with a final concentration ranging from 0.6 nM to 50 uM. This particular assay protocol is for the "blue" substrate, and it was performed in 1536-well plate format as follows:
Blue fluorescence substrate assay:
1 uL substrate (final concentration of 80 uM)
Incubate at room temperature (RT) for 40 minutes
3 uL stop solution (1 M NaOH and 1 M glycine in water)
Read the plate in Viewlux plate reader (Ex=365(10) and Em=440(10)).

The nature of assay [4]: Cell Viability - BJ (AID 421; calls by dose curve;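 further: potency means the concentration at half of the fitted maximal effect; cells exposed to compound for 40 hours at 37 °C before readout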). As to conditions: BJ fibroblast viability, qHTS. The essentials: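 Cytotoxicity as drop in intracellular ATP (CellTiter-Glo, 20 min RT) after 40 hr compound exposure of BJ fibroblasts at 37 °C. Titrations scaled between DMSO and 100 uM tamoxifen, Hill-fitted for AC50.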
(In general: qHTS replaces the single test concentration by a dilution series.)

The nature of assay [5]: Cell Viability - Jurkat (AID 426;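 active means dose-dependent loss of cell ATP signal giving a full or clear fitted curve, ranked by lower potency value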;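 further: potency means the concentration at half of the fitted maximal effect; cells exposed to compound for 40 hours at 37 °C before ATP read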). The following applies: qHTS. The method in brief:
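Cells of the human T-cell leukemia line Jurkat (E6-1) are seeded at 5000 per well, treated with compound across a concentration range for 40 hours at 37 °C, then lysed with CellTiter-Glo; luminescence reports ATP.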

The nature of assay [6]: Cell Viability - Hek293 (AID 427;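 active means compounds whose dose-response curve shows a full or clear partial loss of cell viability, called from curve shape rather than a numeric limit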;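 further: potency means the concentration at half of the fitted maximal effect; cells exposed to compound for 40 hours at 37 °C before reading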). As to conditions: qHTS. The method in brief:
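Luminescent ATP content (CellTiter-Glo, 20 min at room temperature) was measured after a 40 hr, 37 °C compound exposure of HEK293 cells. AC50 values came from Hill-equation fits of qHTS concentration-response data normalized to DMSO and 100 uM tamoxifen.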

Assay [7] can be described thus: Cell Viability - HepG2 (AID 433; calls by dose curve;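 further: potency means the concentration at half of the fitted maximal effect; potency for ATP loss meaning cytotoxicity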). The following applies: qHTS. The essentials: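 Cytotoxicity is scored as loss of intracellular ATP in HepG2 cells exposed to compounds for 40 h. Concentration-response curves, normalized to DMSO and 100 uM tamoxifen, give AC50 values.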
A short description of assay [8]: Cell Viability - MRC5 (AID 434; calls by dose curve;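 further: potency means the concentration at half of the fitted maximal effect; potency reflects cytotoxicity seen as loss of intracellular ATP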). The following applies: MRC5 lung fibroblast viability, qHTS. The essentials: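 AC50 values come from Hill-equation fits of intracellular ATP loss, measured by CellTiter-Glo luminescence. Normal lung fibroblasts (MRC5) had 40 hr compound treatment at 37 C, normalized between DMSO and 100 uM tamoxifen.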
A short description of assay [9]: Cell Viability - SK-N-SH (AID 435; calls by dose curve;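 further: potency means the concentration at half of the fitted maximal effect; compound exposure lasted 40 h at 37 °C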). The following applies: SK-N-SH neuroblastoma cell viability qHTS. The essentials: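 Cells seeded at 1500 per well and incubated 5 hr at 37 °C. Compound added, then 40 hr at 37 °C. CellTiter-Glo added, 20 min at room temperature, luminescence read.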
Assay [10] in a line: AP1 Signaling Pathway (AID 357).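 Further: ME-180 reporter cells stimulated with EGF at its EC50 level; on the % scale 0 is the no-effect control and ±100 the full control effect.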 The essentials:
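Titration-series screen for positive or negative modulators of EC50 EGF-induced signaling in ME-180 cells carrying an AP-1-driven beta-lactamase reporter. After 5 hours at 37 degrees Celsius, CCF4 460nm/530nm emission ratio gave %Activity; AC50 values derived.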

The mark [11] stands for this setting: at 17.2 µM (top of the series) unless noted.

Several values for one entry are separate records, joined by “and”; a condition that tells them apart may be missing. Equal values may be shown once. A number with no mark means an inactive call. Records with an inconclusive call do not appear. Activity calls are given as the source filed them. Unless noted, the call rests on the fitted dose curve; in most records, active means well fitted curve in either direction with a large enough effect (not every such curve was filed as active); inconclusive means small, poorly fitted or top-dose-only effect, or another doubt; inactive means flat fitted curve, though single readings scatter. A value given as a limit tells only on which side of the number the result lay.

Chain of Cytochrome P450 1A2 (Homo sapiens) (P05177 whole entry, looked up): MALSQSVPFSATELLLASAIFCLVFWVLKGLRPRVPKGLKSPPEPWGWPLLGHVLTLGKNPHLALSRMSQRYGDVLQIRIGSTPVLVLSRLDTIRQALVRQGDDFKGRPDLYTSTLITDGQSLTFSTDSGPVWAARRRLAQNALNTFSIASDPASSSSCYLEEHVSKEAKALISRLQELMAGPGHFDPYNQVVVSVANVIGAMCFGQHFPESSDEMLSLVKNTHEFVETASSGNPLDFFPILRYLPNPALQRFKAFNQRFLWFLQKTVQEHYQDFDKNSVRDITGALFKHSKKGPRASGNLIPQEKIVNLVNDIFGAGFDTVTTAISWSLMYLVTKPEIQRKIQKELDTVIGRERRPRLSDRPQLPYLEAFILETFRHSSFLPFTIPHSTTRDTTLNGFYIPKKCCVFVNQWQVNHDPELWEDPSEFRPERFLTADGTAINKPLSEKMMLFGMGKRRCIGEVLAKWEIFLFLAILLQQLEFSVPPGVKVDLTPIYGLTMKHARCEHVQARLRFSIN
Chain of Lysosomal acid glucosylceramidase (Homo sapiens) (P04062 whole entry, looked up): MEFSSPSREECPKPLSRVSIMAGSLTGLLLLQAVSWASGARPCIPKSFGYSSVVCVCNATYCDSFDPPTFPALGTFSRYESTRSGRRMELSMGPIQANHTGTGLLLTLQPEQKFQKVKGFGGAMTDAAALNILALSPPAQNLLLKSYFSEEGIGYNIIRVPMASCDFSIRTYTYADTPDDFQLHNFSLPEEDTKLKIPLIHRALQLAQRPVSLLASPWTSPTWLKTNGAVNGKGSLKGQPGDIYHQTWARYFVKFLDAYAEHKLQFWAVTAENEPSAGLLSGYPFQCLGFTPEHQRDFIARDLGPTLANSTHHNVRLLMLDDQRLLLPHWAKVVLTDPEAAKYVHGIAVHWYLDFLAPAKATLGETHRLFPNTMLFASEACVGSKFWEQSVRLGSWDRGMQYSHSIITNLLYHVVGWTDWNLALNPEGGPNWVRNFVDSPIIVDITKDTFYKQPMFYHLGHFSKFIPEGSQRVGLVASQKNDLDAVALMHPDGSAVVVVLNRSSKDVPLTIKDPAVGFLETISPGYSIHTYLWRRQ

For `NCc1ccc(S(N)(=O)=O)cc1`, the Potency entry in assay [1] was “inactive”. Besides, in [2] (setting [11]), the activity change, negative = inhibition was -1.12% and 9.4%.

In the case of `O=S1(=O)OC(c2ccc(O)cc2)(c2ccc(O)cc2)c2ccccc21`, the Potency in assay [3] is > 11.4 µM. Moreover, the activity change, negative = inhibition in [2] (setting [11]) was 14.9% [at 7.69 µM].

Turning to `CC(C)=CCC/C(C)=C/CO`, the Potency in [3] was > 11.4 µM. Moreover, the activity change, negative = inhibition in [2] (setting [11]) is 4.14% [at 7.69 µM].

Regarding `Cc1cc(C)nc(NS(=O)(=O)c2ccc(N)cc2)n1`, in assay [1], the Potency entry is “inactive”. For the same compound, the Potency in [4], in assay [5], in [6], in [7], in assay [8] and in assay [9] was > 92 µM in each case. In addition, the activity change, negative = inhibition in assay [2] (setting [11]) is -2.6%.

Consider `NS(=O)(=O)c1ccc(C(=O)O)cc1`, for which the Potency in assay [3] was > 11.4 µM. Further, the Potency result in assay [1] was “inactive”. Also, the activity change, negative = inhibition in [2] (at 7.69 µM (top of the series)) is 7.39%; in assay [2] (at 17.2 µM (top of the series)) it was 8.44%.

As to `Cc1cccc(Nc2ccccc2C(=O)O)c1C`, the Potency in assay [1] is 5.01 µM (active). In addition, the activity change, negative = inhibition in assay [2] (setting [11]) is -4.97%.

Take `Cn1c(=O)c2c(ncn2CCO)n(C)c1=O`: in [1], the Potency entry is “inactive”. The activity change, negative = inhibition in assay [2] (setting [11]) was -0.574%.

Turning to `NC(N)=NS(=O)(=O)c1ccc(N)cc1`, the Potency result in [1] was “inactive”. Further, the activity change, negative = inhibition in assay [2] (setting [11]) was -6.04% and -19.4%.

In the case of `O=C(O)c1ccccc1OP(=O)(O)O`, the Potency entry in [1] was “inactive”. Besides, the activity change, negative = inhibition in [2] (setting [11]) was -20.2%.

For the compound `CC(=O)NS(=O)(=O)c1ccc(N)cc1`, the Potency result in assay [1] is “inactive”. The Potency in [4], in assay [5], in [6], in assay [7], in [8] and in assay [9] was > 92 µM in each case. For the same compound, the activity change, negative = inhibition in assay [2] (setting [11]) is -1.44% and -25.8%.

On to `CCN(CC)CCOC(=O)C(c1ccccc1)c1ccccc1`, for which the Potency in assay [1] was 5.01 µM (active). For the same compound, in assay [2] (setting [11]), the activity change, negative = inhibition is -79.3% (active).

Turning to `Cc1ncc(CO)c(CN)c1O`, the Potency in assay [3] is > 11.4 µM. Moreover, in assay [2] (setting [11]), the activity change, negative = inhibition is -0.448% [at 7.69 µM].

Consider `CN/C(=C\[N+](=O)[O-])NCCSCc1csc(CN(C)C)n1`, for which the compound was called inactive in assay [10]. For the same compound, in [1], the Potency entry was “inactive”. For the same compound, in assay [2] (setting [11]), the activity change, negative = inhibition is -2.1%.

Take `CCOC(=O)[C@H](CCc1ccccc1)N[C@@H](C)C(=O)N1CCC[C@H]1C(=O)O`: the Potency entry in assay [1] was “inactive”. Besides, in [2] (setting [11]), the activity change, negative = inhibition is 0.851%.

Take `COc1ccc2cc(CCC(C)=O)ccc2c1`: in assay [1], the Potency is 0.398 µM (active). In addition, in assay [2] (setting [11]), the activity change, negative = inhibition was -1.6%.

In the case of `CCN(CC)CCc1nc(-c2ccccc2)no1`, in assay [1], the Potency is 5.01 µM (active).

Regarding `C[C@@H]1CCC[C@H](C)N1`, in assay [1], the Potency entry is “inactive”. The activity change, negative = inhibition in assay [2] (setting [11]) is -5.56%.

Turning to `CC[N+](C)(CC)CCOC(=O)C1c2ccccc2Oc2ccccc21`, the Potency in assay [1] was 10 µM (active).

On to `CC[N+](CC)(CC(=O)Nc1c(C)cccc1C)Cc1ccccc1`, for which, in [1], the Potency entry is “inactive”.

Turning to `CN1C(C)(C)CCCC1(C)C`, the compound was called inactive in assay [10]. Also, the activity change, negative = inhibition in assay [2] (at 17.2 µM (top of the series)) is -4.12%; in assay [2] (at 38 µM (top of the series)) it was 7.41%.

With `O=C(O)COC(=O)Cc1ccccc1Nc1c(Cl)cccc1Cl`, the Potency entry in [1] is “inactive”. Further, in [2] (setting [11]), the activity change, negative = inhibition was -7.48%.

For `Cc1c(NC(C)C)c(=O)n(-c2ccccc2)n1C`, the Potency in assay [1] was 0.0398 µM (active). In addition, in [2] (setting [11]), the activity change, negative = inhibition was -8.51%.

`O=C(Cn1ccnc1[N+](=O)[O-])NCCO`: the Potency entry in assay [1] was “inactive”. In addition, the activity change, negative = inhibition in [2] (setting [11]) was -5.19%.

In the case of `CC(C)(C)C(=O)OCOC(=O)[C@@H]1N2C(=O)[C@@H](NC(=O)[C@H](N)c3ccccc3)[C@H]2SC1(C)C`, the Potency result in [1] is “inactive”.

For the compound `C[N+](C)(C)CC[N+]1(C)Cc2c(Cl)c(Cl)c(Cl)c(Cl)c2C1`, the Potency entry in assay [1] is “inactive”.

For `CN(C(=O)c1c(O)c2ccccc2n(C)c1=O)c1ccccc1`, the Potency entry in assay [1] was “inactive”.

Take `CC(=O)SC[C@@H](Cc1ccccc1)C(=O)NCC(=O)OCc1ccccc1`: the Potency in assay [1] is 2.51 µM (active). In addition, in assay [2] (setting [11]), the activity change, negative = inhibition is -12%.

With `COc1ccc(NS(=O)(=O)c2ccc(N)cc2)nn1`, the compound was called inactive in assay [10]. The activity change, negative = inhibition in [2] (setting [11]) is -4.78% and 5.22%.

Turning to `Cc1cc(NC(=O)C2=C(O)c3ccccc3S(=O)(=O)N2C)no1`, in assay [10], the compound was classed as inactive. For the same compound, the Potency entry in assay [1] is “inactive”. Also, in [2] (setting [11]), the activity change, negative = inhibition was -5.7% and 4.09%.

Regarding `O=C(O)c1ccccc1C(=O)Nc1ccc(S(=O)(=O)Nc2nccs2)cc1`, the Potency entry in assay [1] was “inactive”. For the same compound, in assay [2] (setting [11]), the activity change, negative = inhibition was 11.2%.

As for `CCc1cccc(CC)c1NC(=O)CN(CC(=O)O)CC(=O)O`, in assay [1], the Potency entry is “inactive”. The activity change, negative = inhibition in assay [2] (setting [11]) was -2.21%.

Turning to `Cn1c([N+](=O)[O-])cnc1COC(N)=O`, the Potency entry in assay [1] was “inactive”. Also, the activity change, negative = inhibition in [2] (setting [11]) was -6.16% and -23.1%.

Values taken from PubChem BioAssay (NCATS).
